Screening results (PubChem)
CHT allo act – allosterically activates the human high affinity choline transporter; Q9GZV3; CHT-expressing cells, membrane potential dye, choline EC20; hits give high values; LV-AA mutant CHT in HEK293 cells; B-score at 10 µM; hit rate 0.49% among 310,000; AID 488977;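 active = initial fluorescence not abnormally high and integrated response B-score, plate-corrected, over 3 SD above library mean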
MEKK2mut PB1 HTS – signal of MEK5 binding to mutant human MEKK2 PB1 domain; AID 1530; percent response, % at 10 µM; hit rate 0.35% among 290,000; bead flow cytometry, Alexa488-MEK5 binding to MEKK2 mutant; in the data active = percent response above about 24%, passing the limit was not always enough
MEKK3 PB1 HTS – raises or lowers MEK5 binding to the human MEKK3 PB1 domain | Q99759 | bead-based flow cytometry, Alexa488-MEK5 binding to MEKK3; actives lie on both sides; 0 = blocked by unlabeled MEK5, 100 = vehicle | binding response (% of control), % at 10 µM | hit rate 1.4% among 290,000;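 active = binding response more than 3 SD above or below the average of its plate-row segment, actives on both sides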;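 also: Alexa488 bead fluorescence after subtracting the streptavidin-only scavenger bead signal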
Target sequence (Q99759 whole entry, looked up, the tested form may be a part): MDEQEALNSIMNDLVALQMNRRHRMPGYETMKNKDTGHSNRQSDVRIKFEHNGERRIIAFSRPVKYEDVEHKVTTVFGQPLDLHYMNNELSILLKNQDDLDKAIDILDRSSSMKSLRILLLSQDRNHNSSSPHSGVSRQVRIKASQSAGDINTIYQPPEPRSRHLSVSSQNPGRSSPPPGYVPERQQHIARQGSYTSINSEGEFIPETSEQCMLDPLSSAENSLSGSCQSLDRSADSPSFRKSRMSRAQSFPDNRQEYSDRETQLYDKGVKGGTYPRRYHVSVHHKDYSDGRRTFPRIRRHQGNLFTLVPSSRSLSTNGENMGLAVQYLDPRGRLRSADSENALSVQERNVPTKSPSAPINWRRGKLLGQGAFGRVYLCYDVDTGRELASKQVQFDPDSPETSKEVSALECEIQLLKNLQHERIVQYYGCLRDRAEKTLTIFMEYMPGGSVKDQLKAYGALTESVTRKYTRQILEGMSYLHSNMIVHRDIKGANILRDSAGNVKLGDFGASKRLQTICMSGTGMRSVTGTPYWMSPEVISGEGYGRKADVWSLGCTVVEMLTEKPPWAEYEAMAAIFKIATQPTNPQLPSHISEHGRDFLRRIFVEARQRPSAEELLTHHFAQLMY
Mot1-301 SUMO – inhibitors of SUMOylation pathway: yeast Mot1-301 growth rescue. S. cerevisiae Mot1-301 growth rescue, ATP luminescence, 38.5C; percent above DMSO median, 100 means doubled. growth rescue, % at 18.8 µM. hit rate 1% among 320,000. AID 2716;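 active = every valid replicate shows activation above 250% relative to neutral control wells; inactive = the rest, any valid replicate at or below 250%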;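 also: OY570 slx delta 5 strain wells were the positive control but not used for scaling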
CHT inh – inhibitors of human choline transporter CHT; Q9GZV3; CHT-expressing cells, membrane potential dye, choline response; hits give low values; B-score at 10 µM; hit rate 0.86% among 310,000; AID 488975;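 active = B-score over 3 SD under the library average, and starting fluorescence ratio not unusually high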;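 also: choline stimulus applied at its EC90 after an EC20 pre-addition; B-score computed on integrated fluorescence ratio after choline addition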
MEKK2wt PB1 HTS – raises or lowers MEK5 binding to wildtype human MEKK2 PB1 domain | hit rate 1.1% among 290,000 | bead flow cytometry, Alexa488-MEK5 binding to MEKK2 WT; actives lie on both sides | AID 1531 | Q9Y2U5 | binding response (% of control), % at 10 µM; in the data active = binding response below about 67% or above about 130%
MEKK2wt confirm – raises or lowers MEK5 binding to wildtype human MEKK2, retest | shares compounds with MEKK3 PB1 HTS | bead flow cytometry, Alexa488-MEK5 binding to MEKK2 WT; actives lie on both sides | binding response (% of control), % at 10 µM | hit rate 2.4% among 5,900; in the data active = binding response below about 16% or above about 210%; inactive = in between
MEKK2mut-MEK5 – signal of MEK5 binding to mutant human MEKK2, retest; shares compounds with MEKK3 PB1 HTS; bead flow cytometry, Alexa488-MEK5 binding to MEKK2 mutant; percent response, % at 10 µM; hit rate 2% among 5,900; AID 1893; in the data active = percent response mostly above about 71%, no sharp cut-off; inactive = mostly below about 38%;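 also: higher means compound restores mutant binding toward wildtype level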
MEKK3-MEK5 inh – confirmation of inhibitors of MEK5 binding to human MEKK3. shares compounds with MEKK3 PB1 HTS. bead flow cytometry, Alexa488-MEK5 binding to MEKK3; hits give low values. binding response (% of control), % at 10 µM. hit rate 1.8% among 5,900;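 active = binding response below 72% of control, or above a set upper limit, though filed actives all read lower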;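 also: 100% = DMSO only wells and 0% = binding blocked by excess unlabeled MEK5; lower values mean stronger disruption of MEK5 binding to MEKK3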
Starred values were filed as active, the others as inactive; i = inactive; x = no result given; [ ] = remark or other dose. Compounds with a hit are over-represented: about 4.1% of the library has one in this group of screens.

SMILES | CHT allo act | MEKK2mut PB1 HTS | MEKK3 PB1 HTS | Mot1-301 SUMO | CHT inh | MEKK2wt PB1 HTS | MEKK2wt confirm | MEKK2mut-MEK5 | MEKK3-MEK5 inh
Cc1cc(NS(=O)(=O)c2ccc(NC(=O)CSc3nnc(-c4ccco4)n3C)cc2)nc(C)n1 | i | 1 | 141* | -17 | i | 111 | 110 | 11 | 107
Cc1oc(-c2ccc(Cl)cc2)cc1C(=O)NC1CCN(Cc2ccccc2)CC1 | i | 50 | 107 | 6 | i | 175* | 173 | 47 | 108
CCOC(=O)Cc1csc(NC(=O)c2ccc3ncsc3c2)n1 | i | 8 | 104 | 6 | i | 110 | x | x | x
COc1ccc(C2c3ccc4ccccc4c3Oc3ncn(CCN(C)C)c(=N)c32)cc1 (stereo not drawn) | i | 29* | 106 | -17 | i | 157* | 124 | 15 | 105
COC(=O)c1c(C)oc(C)c1S(=O)(=O)N1CCCC1 | i | 27 | 131* | -17 | i | 130 | 103 | -1 | 100
O=C(c1ccc(N2CCCS2(=O)=O)cc1)N1CCN(c2ccccc2)CC1 | i | -3 | 102 | 157 | i | 100 | x | x | x
CCCn1c(=NC(=O)c2ccco2)c(C(=O)OCC)cc2c(=O)n3ccccc3nc21 | i | -26 | 2.0*[inhibitor] | 10 | i | -2.0*[inhibitor] | 93 | -14 | 93
Cc1ccccc1Nc1nc(N)nc(-c2oc3ccccc3c2C)n1 | i | -3 | 98 | 20 | i | 99 | x | x | x
CCCCn1c(O)c(/C=C/C=C/C=Nc2ccccc2)sc1=S | i | -29 | 21*[inhibitor] | -4 | i | -5.0* | 22 | -27 | 35*
COc1ccc(-n2ccnc2SCC(=O)NCc2ccco2)c(OC)c1 | i | -10 | 95 | 4 | i | 95 | x | x | x
COc1ccccc1NC1=C(NC(C)=O)C(=O)c2ccccc2C1=O | x | -2 | 102 | x | x | 102 | x | x | x
CCN(CC)S(=O)(=O)c1ccc(OC)c(NC(=O)c2cc3c(=O)n4ccccc4nc3s2)c1 | i | 0 | 130* | 8 | i | 104 | 102 | -1 | 105
CCN(CC)CCCNC(=S)N1CCN(c2nc(-c3ccc(F)cc3)cs2)CC1 | i | 27* | 110 | -3 | i | 186* | 143 | 31 | 107
CN(C)CCCN(C(=O)c1ccc(S(=O)(=O)N(C)C2CCCCC2)cc1)c1nc2ccc(Br)cc2s1 | i | 32* | 103 | 1 | i | 195* | 174 | 29 | 74
O=C(NC1CSCC1OC(=O)c1ccccc1)c1ccccc1 (stereo not drawn) | i | -23 | 86 | 82 | i | 82 | x | x | x
CN(C)C(CNC(=S)Nc1cccc(Cl)c1)c1ccccc1 (stereo not drawn) | i | 10 | 100 | x | i | 103 | x | x | x
Cc1ccc(CNC(=O)CN2C(C)CCCC2C)cc1 (stereo not drawn) | i | -15 | 56*[inhibitor] | 19 | i | 62*[inhibitor] | 104 | 4 | 102
CCOC(=O)C1CCN(S(=O)(=O)c2ccc(-c3ccccn3)s2)CC1 | i | 25 | 130* | -31 | i | 129 | 99 | -3 | 101
CC(=O)N1N=C(c2ccccc2)CC1c1cn(C)c2ccccc12 (stereo not drawn) | i | 3 | 157* | -16 | i | 113 | 98 | 4 | 103
COc1ccc2nc(NC(=O)c3cccc(S(=O)(=O)N4CCOCC4)c3)sc2c1 | i | 12 | 110 | 102 | i | 117 | x | x | x
O=C(NCCCN1CCN(c2cccc(Cl)c2)CC1)c1ccc(N2CCCC2=O)cc1 | i | 7 | 98 | 5 | i | 111 | x | x | x
C#CCOCCOCCOCCNc1nc(N2CCN(C(=O)[C@H](Cc3cc4ccccc4[nH]3)n3cc([C@@H](N)C(C)CC)nn3)CC2)nc(N2CCN(C(=O)[C@H](Cc3cc4ccccc4[nH]3)n3cc([C@@H](N)CC(C)C)nn3)CC2)n1 (stereo partly drawn) | i | 13 | 99 | 2 | i | 205* | 249* | 76* | 109
COc1ccccc1CNC(=O)CCNC(=O)Cn1cnc2ccccc2c1=O | i | -9 | 0.0*[inhibitor] | 220 | i | -1.0*[inhibitor] | 99 | -3 | 99
CC1(C)Cc2c(ccc3ccccc23)-c2nnc(-c3cccnc3)n21 | i | -22 | 0.0*[inhibitor] | 79 | i | -8.0*[inhibitor] | 103 | 2 | 100
O=C(Nc1ccnn1C1CCN(Cc2ccc(CO)o2)CC1)c1ccccc1 | i | 5 | 102 | -4 | i | 107 | x | x | x
SMILES | CHT allo act | MEKK2mut PB1 HTS | MEKK3 PB1 HTS | Mot1-301 SUMO | CHT inh | MEKK2wt PB1 HTS | MEKK2wt confirm | MEKK2mut-MEK5 | MEKK3-MEK5 inh
CCc1ccccc1NC(=S)NC1CC2CCC(C1)N2Cc1ccco1 (stereo not drawn) | i | 4 | 106 | -20 | i | 104 | x | x | x
CC1CC2=C(C(=O)O1)C(c1ccc(Cl)cc1)Nc1ccccc1N2 (stereo not drawn) | i | -1 | 71*[inhibitor] | -7 | i | 91 | 104 | 8 | 104
CCOC(=O)c1c(CSc2ccc(CC)cc2)oc2ccc(O)c(CN(C)C)c12 | i | 36* | 112 | -20 | i | 153* | 166 | 38 | 109
COc1ccccc1NC(=O)c1cc(-c2ccc(C)o2)nc2ccccc12 | i | -3 | 103 | -10 | i | 98 | x | x | x
CC(C)c1ccc2[nH]c(O)c(N=NC(=S)NCCc3ccccc3)c2c1 | i | 11 | 104 | -20 | i | 106 | x | x | x
S=c1[nH]nc(-c2ccc(Cl)cc2)n1/N=C/c1cccs1 | i | -5 | 99 | -4 | i | 97 | x | x | x
O=C(COc1ccccc1[N+](=O)[O-])N1CCCc2ccccc21 | i | -3 | 96 | -30 | i | 95 | x | x | x
O=C(CCN1C(=O)[C@@H]2Cc3ccccc3CN2C1=O)NCc1ccc(Cl)cc1 | i | 2 | 104 | -10 | i | 108 | x | x | x
COc1ccc(/C=C(/NC(=O)/C=C/c2ccccc2)C(=O)N2CCOCC2)cc1 | i | 1 | 149* | 8 | i | 108 | 108 | 7 | 106
CCCCn1nc(C(=O)Nc2ccccc2N2CCCC2)c2ccccc2c1=O | x | x | x | -3 | x | x | x | x | x
CCN(CC)C(=O)CC(c1cc(OC)c(OC)c(OC)c1)c1c(OC)cc(OC)c2c(-c3ccccc3)cc(=O)oc12 (stereo not drawn) | i | -2 | 133* | -10 | i | 160* | 96 | -6 | 97
COc1ccc2ccccc2c1/C=N/NC(=S)NCCN1CCOCC1 | i | -5 | 101 | -14 | i | 100 | x | x | x
O=[N+]([O-])c1ccc(Sc2nnnn2-c2ccccc2)nc1 | x | 5 | 100 | x | x | 99 | x | x | x
